14 targets from the supplement of paper PMC11006884 can be followed below.

The full data set covers some 6,500 targets. This sample favours those with a hit. About 2% of all pairs of compound and target were hits. Unmarked numbers belong to inactive results.

UniProt P53384, sequence (P53384 whole entry, looked up): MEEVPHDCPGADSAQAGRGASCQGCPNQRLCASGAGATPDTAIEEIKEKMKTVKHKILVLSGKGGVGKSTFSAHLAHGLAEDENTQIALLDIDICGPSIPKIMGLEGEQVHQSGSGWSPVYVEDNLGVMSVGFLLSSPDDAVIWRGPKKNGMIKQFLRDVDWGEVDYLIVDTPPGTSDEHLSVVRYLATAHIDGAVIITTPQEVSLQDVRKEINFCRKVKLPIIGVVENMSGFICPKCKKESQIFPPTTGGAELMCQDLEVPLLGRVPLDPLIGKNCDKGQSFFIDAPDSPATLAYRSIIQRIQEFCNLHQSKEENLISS
UniProt Q14566, sequence (Q14566 whole entry, looked up): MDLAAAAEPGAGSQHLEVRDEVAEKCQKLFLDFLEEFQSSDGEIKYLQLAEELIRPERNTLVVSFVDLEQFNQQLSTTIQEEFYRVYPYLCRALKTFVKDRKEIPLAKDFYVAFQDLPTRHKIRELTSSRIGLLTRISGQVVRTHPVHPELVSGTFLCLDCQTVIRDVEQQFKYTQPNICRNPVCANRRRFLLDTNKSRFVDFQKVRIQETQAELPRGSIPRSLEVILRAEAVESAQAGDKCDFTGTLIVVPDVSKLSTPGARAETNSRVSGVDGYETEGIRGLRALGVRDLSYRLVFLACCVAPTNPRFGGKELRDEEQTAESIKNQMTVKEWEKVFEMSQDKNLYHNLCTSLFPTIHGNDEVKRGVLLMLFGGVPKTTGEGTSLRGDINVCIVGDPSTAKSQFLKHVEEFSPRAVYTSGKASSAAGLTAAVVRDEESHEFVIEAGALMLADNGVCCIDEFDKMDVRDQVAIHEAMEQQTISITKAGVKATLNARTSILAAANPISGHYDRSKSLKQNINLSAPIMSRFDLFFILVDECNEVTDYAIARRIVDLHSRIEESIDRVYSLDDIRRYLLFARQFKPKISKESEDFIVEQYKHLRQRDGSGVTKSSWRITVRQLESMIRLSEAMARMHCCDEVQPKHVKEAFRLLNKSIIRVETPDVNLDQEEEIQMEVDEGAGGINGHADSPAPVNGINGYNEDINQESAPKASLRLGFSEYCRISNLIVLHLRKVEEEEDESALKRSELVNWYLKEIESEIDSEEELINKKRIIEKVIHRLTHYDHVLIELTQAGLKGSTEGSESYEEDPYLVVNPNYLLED
UniProt Q3KQU3, sequence (Q3KQU3 whole entry, looked up): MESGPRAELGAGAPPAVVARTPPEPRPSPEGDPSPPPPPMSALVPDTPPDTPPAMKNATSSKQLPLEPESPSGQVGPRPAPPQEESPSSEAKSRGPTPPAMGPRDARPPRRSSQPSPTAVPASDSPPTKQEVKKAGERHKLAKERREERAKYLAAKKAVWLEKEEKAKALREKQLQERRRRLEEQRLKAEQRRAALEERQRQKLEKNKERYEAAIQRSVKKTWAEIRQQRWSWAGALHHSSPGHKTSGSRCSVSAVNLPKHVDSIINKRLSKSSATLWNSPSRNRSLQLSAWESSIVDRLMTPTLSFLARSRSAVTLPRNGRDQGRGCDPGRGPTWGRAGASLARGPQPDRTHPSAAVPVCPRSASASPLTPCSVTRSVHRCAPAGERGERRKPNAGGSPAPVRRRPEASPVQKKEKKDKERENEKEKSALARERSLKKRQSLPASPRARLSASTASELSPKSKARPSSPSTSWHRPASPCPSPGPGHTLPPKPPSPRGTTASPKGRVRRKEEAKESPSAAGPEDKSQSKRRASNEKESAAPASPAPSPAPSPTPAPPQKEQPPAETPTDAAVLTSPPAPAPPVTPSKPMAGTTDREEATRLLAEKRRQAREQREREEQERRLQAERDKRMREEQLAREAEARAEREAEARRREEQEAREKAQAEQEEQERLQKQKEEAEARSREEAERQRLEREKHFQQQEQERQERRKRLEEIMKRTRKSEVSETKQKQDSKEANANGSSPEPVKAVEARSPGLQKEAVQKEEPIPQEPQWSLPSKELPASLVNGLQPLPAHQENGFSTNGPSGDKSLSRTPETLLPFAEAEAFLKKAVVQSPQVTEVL
UniProt Q16718, sequence (Q16718 whole entry): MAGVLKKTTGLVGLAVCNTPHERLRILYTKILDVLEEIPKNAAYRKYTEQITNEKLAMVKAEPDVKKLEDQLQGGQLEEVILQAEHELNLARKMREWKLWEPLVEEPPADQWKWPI
UniProt Q32MZ4, sequence (Q32MZ4 whole entry, looked up): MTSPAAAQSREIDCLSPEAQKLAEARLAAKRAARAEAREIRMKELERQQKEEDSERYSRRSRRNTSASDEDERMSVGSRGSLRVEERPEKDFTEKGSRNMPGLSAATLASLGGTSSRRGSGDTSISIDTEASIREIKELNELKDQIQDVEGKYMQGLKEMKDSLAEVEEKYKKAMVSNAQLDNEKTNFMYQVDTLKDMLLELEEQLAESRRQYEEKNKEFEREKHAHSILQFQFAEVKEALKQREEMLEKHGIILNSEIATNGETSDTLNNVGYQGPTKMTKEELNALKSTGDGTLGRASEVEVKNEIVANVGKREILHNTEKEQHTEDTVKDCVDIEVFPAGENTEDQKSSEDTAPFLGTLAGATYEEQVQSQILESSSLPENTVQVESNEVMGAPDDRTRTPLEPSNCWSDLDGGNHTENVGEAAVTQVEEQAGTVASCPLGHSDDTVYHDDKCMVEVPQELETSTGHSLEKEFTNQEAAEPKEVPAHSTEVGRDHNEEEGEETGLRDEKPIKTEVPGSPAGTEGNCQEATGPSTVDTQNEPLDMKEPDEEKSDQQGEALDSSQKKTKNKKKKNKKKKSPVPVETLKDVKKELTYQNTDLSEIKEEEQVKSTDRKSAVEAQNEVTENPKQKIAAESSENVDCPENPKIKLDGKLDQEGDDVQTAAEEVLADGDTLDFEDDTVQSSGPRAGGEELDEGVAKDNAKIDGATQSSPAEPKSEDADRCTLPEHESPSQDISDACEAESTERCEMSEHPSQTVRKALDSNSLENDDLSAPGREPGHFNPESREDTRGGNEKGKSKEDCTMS
UniProt Q14684, sequence (Q14684 whole entry, looked up): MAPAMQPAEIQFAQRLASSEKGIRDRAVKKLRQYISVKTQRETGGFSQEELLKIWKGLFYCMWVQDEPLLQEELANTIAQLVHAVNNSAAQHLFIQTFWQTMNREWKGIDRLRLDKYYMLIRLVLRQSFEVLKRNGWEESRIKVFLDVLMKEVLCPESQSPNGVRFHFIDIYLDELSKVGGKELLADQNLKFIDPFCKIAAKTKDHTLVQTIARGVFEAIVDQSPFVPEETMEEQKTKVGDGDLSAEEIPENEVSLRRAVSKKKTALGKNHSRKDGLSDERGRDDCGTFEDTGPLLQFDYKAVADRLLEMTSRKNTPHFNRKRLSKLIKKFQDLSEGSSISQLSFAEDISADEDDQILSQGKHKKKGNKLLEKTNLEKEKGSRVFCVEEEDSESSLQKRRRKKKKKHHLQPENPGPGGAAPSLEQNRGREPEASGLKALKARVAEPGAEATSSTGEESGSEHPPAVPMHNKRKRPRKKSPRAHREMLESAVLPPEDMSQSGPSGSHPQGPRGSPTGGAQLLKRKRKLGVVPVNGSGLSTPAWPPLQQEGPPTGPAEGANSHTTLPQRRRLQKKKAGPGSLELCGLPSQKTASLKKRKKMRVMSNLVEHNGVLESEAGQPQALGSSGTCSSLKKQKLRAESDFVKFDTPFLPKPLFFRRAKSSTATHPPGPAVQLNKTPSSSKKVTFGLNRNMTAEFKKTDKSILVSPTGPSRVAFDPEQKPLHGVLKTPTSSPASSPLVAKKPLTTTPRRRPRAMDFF
UniProt Q15020, sequence (Q15020 whole entry, looked up): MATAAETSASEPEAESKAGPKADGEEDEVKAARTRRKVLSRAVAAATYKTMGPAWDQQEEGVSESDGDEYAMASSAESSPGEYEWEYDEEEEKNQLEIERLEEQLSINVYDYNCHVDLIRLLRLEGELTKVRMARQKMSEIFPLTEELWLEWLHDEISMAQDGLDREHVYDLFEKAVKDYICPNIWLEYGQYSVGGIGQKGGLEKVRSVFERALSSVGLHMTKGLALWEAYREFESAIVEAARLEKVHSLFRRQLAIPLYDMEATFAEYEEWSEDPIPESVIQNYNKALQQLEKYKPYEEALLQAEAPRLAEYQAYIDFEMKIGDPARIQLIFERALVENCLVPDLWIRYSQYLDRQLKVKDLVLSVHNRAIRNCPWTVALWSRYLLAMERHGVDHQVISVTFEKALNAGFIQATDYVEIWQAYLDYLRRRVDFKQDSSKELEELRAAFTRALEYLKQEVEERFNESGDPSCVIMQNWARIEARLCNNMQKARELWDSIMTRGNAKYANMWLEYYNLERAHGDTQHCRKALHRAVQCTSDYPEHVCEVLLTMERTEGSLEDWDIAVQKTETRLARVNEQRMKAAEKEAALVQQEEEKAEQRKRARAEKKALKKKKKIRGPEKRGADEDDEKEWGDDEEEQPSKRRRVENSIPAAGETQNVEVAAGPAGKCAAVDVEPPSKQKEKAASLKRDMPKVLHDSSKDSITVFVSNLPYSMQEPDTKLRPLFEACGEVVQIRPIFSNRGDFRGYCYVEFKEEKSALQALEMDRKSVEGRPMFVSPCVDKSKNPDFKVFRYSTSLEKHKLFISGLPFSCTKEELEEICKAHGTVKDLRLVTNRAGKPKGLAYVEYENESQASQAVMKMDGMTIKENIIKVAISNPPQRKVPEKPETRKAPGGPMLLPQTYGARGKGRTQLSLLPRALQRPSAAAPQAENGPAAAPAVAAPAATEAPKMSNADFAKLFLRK

Compound in this assay: COC(=O)C#Cc1ccccc1 [methyl 3-phenylpropiolate]
As to the kind of experiment: log2 ratio of iodoacetamide-alkyne labeling of the cysteine site, DMSO over compound (competition); higher = stronger covalent engagement of the cysteine by the compound, active = 1 or more. The following applies: 500 µM; treatment time 1 h; system: HEK293T cell lysate. In a few lines:
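HEK293T lysate at 2 mg/mL was treated with vehicle or electrophile (500 µM) for 1 h at ambient temperature, then labelled with iodoacetamide alkyne (1 h), clicked to sCIP-TMT reagents, pooled, digested with trypsin overnight at 37 °C, enriched on streptavidin and eluted with acid. Peptides were analysed by Orbitrap Eclipse LC-MS/MS with FAIMS and quantified in FragPipe, using duplicate channels and three replicates, with cysteines quantified in only one replicate excluded. The log2 competition ratio for each cysteine is the mean control-channel reporter intensity divided by the mean compound-channel reporter intensity.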
Take FLYWCH1 C173 (UniProt Q4VC44): the “log2 ratio of iodoacetamide-alkyne labeling” value (from here on “log2 ratio”) is -0.0462.

Turning to MAP7D1 C373 (UniProt Q3KQU3), the “log2 ratio” value is 0.815.

For the target MCM6 C242 (UniProt Q14566), the “log2 ratio” value is 0.192.

Turning to UniProt P78527_C3281, the “log2 ratio” value was 0.287.

Consider LRRFIP1 C14 (UniProt Q32MZ4), for which the “log2 ratio” value was 0.0967.

On to SART3 C472 (UniProt Q15020), for which the “log2 ratio” value is 0.326.

As to NUBP1 C22 (UniProt P53384), the “log2 ratio” value is 2.24 (active).

As to UniProt P62244_C72, the “log2 ratio” value is 0.177.

For the target UniProt Q3LXA3_C24, the “log2 ratio” value was 0.218.

Take UniProt P83731_C6: the “log2 ratio” value is 0.668.

For FOXK1 C665 (UniProt P85037), the “log2 ratio” value is 0.531.

In the case of RRP1B C628 (UniProt Q14684), the “log2 ratio” value was 0.838.

On to TSR1 C329 (UniProt Q2NL82), for which the “log2 ratio” value is 0.425.

NDUFA5 C17 (UniProt Q16718): the “log2 ratio” value was 0.144.
